Results reported in the supplement of paper PMC10646978.
± gives the standard deviation.

How the values were obtained:
Conditions in all cases: modulator concentration 10 µM
[1] = system: RAW-Dual (murine macrophage reporter line); experiment: NF-kB reporter (SEAP) activity fold change vs agonist alone; higher = enhanced NF-kB activity
In short: (§1)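 RAW-Dual murine macrophage reporter cells were seeded at 50 000 per well in 384-well plates and pre-incubated 1 hour at 37 °C with compound pin-transferred to 10 μM final. After 1 hour, a PRR agonist was added and cells incubated overnight. Supernatant NF-κB (SEAP, QUANTI-Blue, 620 nm absorbance) and IRF (Lucia luciferase, QUANTI-Luc, luminescence) signals were divided by the mean agonist-only control on the same plate to give fold change. Two replicate plates were averaged, with errors by propagation.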

[2] = system: RAW-Dual (murine macrophage reporter line); experiment: IRF reporter (Lucia luciferase) activity fold change vs agonist alone; higher = enhanced IRF activity
In short: as §1

[3] = system: RAW-Dual (murine macrophage reporter line); experiment: viability score (confluency relative to resting cells, overnight) (fraction); higher = more viable, active = viable (0.7 or more)
In short: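 Two confluency masks, generated with IncuCyte software over all imaged wells, were applied to IncuCyte images of RAW-Dual macrophages. The cells, in 384-well plates, had been exposed overnight to 10 μM final compound. The viability score is confluency as a fraction of resting cells, and a compound met the cutoff only with both masks above 70% of resting cells.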

[4] = agonist: CpG ODN 1826 0.5 ug/mL

| Structure (SMILES) | NF-kB reporter [1, 4] | NF-kB reporter ([1]; agonist: LPS 0.1 ug/mL) | NF-kB reporter ([1]; agonist: MPLA […]) | IRF reporter ([2]; agonist: 3'3'-cGAMP 10 ug/mL) | IRF reporter ([2]; agonist: LPS 0.1 ug/mL) | IRF reporter ([2]; agonist: MPLA […]) | viability score [3] |
| --- | --- | --- | --- | --- | --- | --- | --- |
| COc1ccc(C2SCc3cc(C)c(C)cc3CS2)cc1OC | 0.831 ± 0.11 | 0.826 ± 0.069 | 1.1 ± 0.1 | 0.965 ± 0.045 | 1.4 ± 0.087 | 1.64 ± 0.14 | 1.01 (active) |
| CCC(=O)NS(=O)(=O)c1ccc(-c2c(-c3ccccc3)noc2C)cc1 | 0.921 ± 0.14 | 1.2 ± 0.26 | 0.905 ± 0.05 | 0.971 ± 0.051 | 1.47 ± 0.31 | 1.25 ± 0.1 | 0.996 (active) |
| CC(N)c1ccc(Nc2ncc3cc(-c4ccncc4)ccc3n2)cc1.Cl.Cl.Cl (centres undefined) | 0.419 ± 0.069 | 1.26 ± 0.08 | 2.73 ± 0.16 | 0.173 ± 0.014 | 0.28 ± 0.05 | 0.42 ± 0.042 | 0.174 (inactive) |
| COC(=O)C1C(=O)C(=CNc2ccccc2O)C(=O)CC1(C)C (centres undefined) | 1.66 ± 0.29 | 1.53 ± 0.13 | 2.44 ± 0.19 | 0.183 ± 0.011 | 1.19 ± 0.11 | 1.02 ± 0.14 | 0.557 (inactive) |
| C[C@@H]1CCN(C(=O)CC#N)C[C@@H]1N(C)c1ncnc2[nH]ccc12.O=C(O)CC(O)(CC(=O)O)C(=O)O | 1.05 ± 0.29 | 0.628 ± 0.047 | 0.885 ± 0.06 | 0.182 ± 0.0066 | 0.366 ± 0.056 | 0.507 ± 0.1 | 0.603 (inactive) |
| COc1cc2c(cc1OC)C1C(=O)c3ccc4c(c3OC1CO2)CCC(C)(C)O4 (centres undefined) | 0.91 ± 0.073 | 1.02 ± 0.075 | 1.67 ± 0.16 | 0.824 ± 0.026 | 1.52 ± 0.24 | 1.75 ± 0.36 | 1.02 (active) |
| CC(=O)Oc1c(C)cc2sc3ccccc3c(=O)c2c1C | 1.06 ± 0.18 | 0.87 ± 0.077 | 0.927 ± 0.095 | 0.846 ± 0.032 | 1.25 ± 0.12 | 1.2 ± 0.12 | 0.998 (active) |
| COc1ccc2[nH]c(S(=O)Cc3ncc(C)c(OC)c3C)nc2n1 (centres undefined) [Prestw-1351] | 0.872 ± 0.15 | 1.15 ± 0.16 | 0.994 ± 0.11 | 0.819 ± 0.029 | 1.11 ± 0.14 | 1.24 ± 0.13 | 0.974 (active) |
| NC12CC3CC(CC(C3)C1)C2 | 1.19 ± 0.31 | 1.09 ± 0.066 | 1.01 ± 0.087 | 0.874 ± 0.061 | 1.13 ± 0.15 | 1.06 ± 0.2 | 0.999 (active) |
| Cc1c(-c2ccccc2)oc2c(C(=O)OCCN3CCCCC3)cccc2c1=O.Cl | 1.21 ± 0.31 | 1.01 ± 0.075 | 0.977 ± 0.067 | 0.883 ± 0.052 | 1.35 ± 0.22 | 1.35 ± 0.16 | 1.01 (active) |
| CC(C)NCC(O)c1ccc(NS(C)(=O)=O)cc1.Cl (centres undefined) | 0.99 ± 0.098 | 1.02 ± 0.057 | 1 ± 0.043 | 1.01 ± 0.056 | 0.978 ± 0.082 | 0.99 ± 0.09 | 1 (active) |
| Cl.O=C1c2cccc3c2C(CCC3)CN1C1CN2CCC1CC2 (centres undefined) | 0.77 ± 0.21 | 0.704 ± 0.044 | 0.825 ± 0.058 | 0.557 ± 0.035 | 0.718 ± 0.086 | 0.924 ± 0.14 | 0.987 (active) |
| Cc1cccc(C(=O)N2N=C(C3CCCCC3)CC2(O)C(F)(F)F)c1O (centres undefined) | 0.735 ± 0.057 | 0.839 ± 0.064 | 0.955 ± 0.089 | 0.939 ± 0.046 | 1.4 ± 0.093 | 1.52 ± 0.14 | 1.01 (active) |
| CC(C(=O)O)c1ccc(CC2CCCC2=O)cc1 (centres undefined) | 0.81 ± 0.11 | 1.03 ± 0.26 | 0.906 ± 0.066 | 0.916 ± 0.042 | 1.19 ± 0.18 | 1.25 ± 0.27 | 1 (active) |
| COc1ccc(C(=O)Nc2sc3c(c2C(N)=O)CCCC3)cc1OC | 0.866 ± 0.067 | 1.01 ± 0.056 | 1.09 ± 0.029 | 0.694 ± 0.038 | 0.942 ± 0.12 | 1.08 ± 0.14 | 0.998 (active) |
| OCCN1CCN(C(c2cccs2)c2ccc3cccnc3c2O)CC1 (centres undefined) | 1.95 ± 0.14 | 0.699 ± 0.036 | 0.66 ± 0.048 | 0.759 ± 0.049 | 0.332 ± 0.027 | 0.26 ± 0.021 | 0.155 (inactive) |
| Cc1ccccc1CC(CC(=O)O)C(=O)O (centres undefined) | 1.1 ± 0.089 | 0.979 ± 0.12 | 0.93 ± 0.094 | 1.03 ± 0.048 | 1.21 ± 0.12 | 1.3 ± 0.19 | 1.03 (active) |
| COC1(CNC(=O)C2CCN(S(C)(=O)=O)CC2)CCSC1 (centres undefined) | 0.879 ± 0.04 | 0.875 ± 0.076 | 1.07 ± 0.1 | 0.946 ± 0.074 | 1.08 ± 0.15 | 1.22 ± 0.34 | 0.97 (active) |
| C[N+]1(C)CCC(OC(=O)C(O)(c2ccccc2)C2CCCC2)C1 (centres undefined) [Prestw-746] | 0.923 ± 0.061 | 0.998 ± 0.066 | 0.943 ± 0.062 | 0.949 ± 0.031 | 1.24 ± 0.16 | 1.13 ± 0.17 | 1.01 (active) |
| Cc1cc(O)c(C(C)C)cc1NC(=O)c1cc(C(C)(C)C)oc1C | 1.22 ± 0.12 | 0.884 ± 0.083 | 1.76 ± 0.13 | 0.562 ± 0.025 | 0.998 ± 0.048 | 2.71 ± 0.29 | 0.797 (active) |
| CCN1CCN(S(=O)(=O)c2ccc(Oc3ccccc3)cc2)CC1 | 1 ± 0.061 | 1.01 ± 0.11 | 1.09 ± 0.036 | 0.905 ± 0.043 | 1.09 ± 0.1 | 1.03 ± 0.21 | 0.996 (active) |
| CC(=O)Nc1ccc(S(=O)(=O)N2CCC(Oc3cc(C)nc(C)n3)C2)cc1 (centres undefined) | 0.919 ± 0.039 | 0.923 ± 0.098 | 1.04 ± 0.092 | 0.998 ± 0.08 | 0.936 ± 0.12 | 0.983 ± 0.32 | 0.97 (active) |
| FC(F)(F)c1nnc2ccc(NC3CCN(c4ncnc5c4CCCC5)CC3)nn12 | 1.19 ± 0.096 | 1.52 ± 0.13 | 1.79 ± 0.13 | 1.17 ± 0.086 | 1.46 ± 0.091 | 1.4 ± 0.18 | 0.972 (active) |
| CCOC(=O)C(CCc1ccccc1)NC(C)C(=O)N1C(C(=O)O)CC2CCCCC21 (centres undefined) | 0.994 ± 0.11 | 0.925 ± 0.068 | 1.08 ± 0.1 | 0.953 ± 0.045 | 1.24 ± 0.2 | 1.27 ± 0.29 | 1.05 (active) |
| NC(=O)C1CCCc2c1[nH]c1ccc(Cl)cc21 (centres undefined) | 1.07 ± 0.15 | 1.1 ± 0.14 | 0.878 ± 0.05 | 0.959 ± 0.044 | 1.19 ± 0.25 | 1.24 ± 0.098 | 0.959 (active) |
| CCOCC(=O)Nc1ccc(N2CCCCC2=O)c(C)c1 | 0.884 ± 0.11 | 0.79 ± 0.11 | 0.828 ± 0.16 | 0.899 ± 0.12 | 1.06 ± 0.14 | 1 ± 0.3 | 0.93 (active) |
| NC(=O)OCC(COC(N)=O)c1ccccc1 | 1.06 ± 0.079 | 1.02 ± 0.05 | 1.04 ± 0.095 | 1.16 ± 0.26 | 0.945 ± 0.062 | 0.94 ± 0.11 | 1 (active) |
